High-throughput results deposited in PubChem by National Center for Advancing Translational Sciences (NCATS).
This is a sample that favours compounds with a hit; in the whole collection about 2.3% have one here.
GRP78 ERSR act – induces the endoplasmic reticulum stress response in human glioma cells. U87-MG GRP78 promoter luciferase reporter, 16 h. hit rate 0.02% among 420,000. Potency, µM, inactives show at the top dose activation, usual class: activators; further: series mostly up to about 76 µM; % of control where 0% means no effect; nearly all actives have a fitted effect of over 35% in size
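Stably transfected U87-MG glioma cells carrying a GRP78-based luciferase sensor; 16 h compound incubation. Luminescence end-point read 10 min after Bright-Glo addition at room temperature.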
GLP-1R agonist – activates the human GLP-1 receptor; Potency, µM (highest dose often 45.6 µM), for the others: at the highest dose activation, usual class: activators; hit rate 0.007% among 380,000; P43220; HEK293 GLP-1R CRE-luciferase, luminescence, 4-6 h; cells express a hypersensitive GLP-1R form; further: % of control where 0% means no effect
PTHR1 agonist – PTHR1 (human) receptor agonism; Q03431; HEK293 GP2 PTHR1 cells, GloSensor cAMP luminescence, 1 h; Potency, µM (titrated, usually from 115 µM), for inactives: top-dose activation, most hits filed as activators; hit rate 0.075% among 410,000; AID 743266; further: nearly all actives have a fitted effect of over 55% in size
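HEK-293-derived GP2 cells expressing PTHR1 and a GloSensor cAMP reporter, 3,000/well, plated overnight, given luciferin plus IBMX (each 0.5 mM as added) for 1 h at 37 °C, then compound for 1 h at 37 °C. Luminescence was read after 15 min at room temperature.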
ALOX12 inh – blocks human arachidonate 12S-lipoxygenase; P18054; Potency, µM (doses to about 108 µM), without a hit: top-dose activity change, negative = inhibition, hits mostly inhibitors; purified 12hLO, xylenol orange hydroperoxide absorbance; AID 1671190; hit rate 1.1% among 580,000; further: on the % scale 0 is the no-effect control and ±100 the full control effect
Target sequence (P18054 whole entry, looked up): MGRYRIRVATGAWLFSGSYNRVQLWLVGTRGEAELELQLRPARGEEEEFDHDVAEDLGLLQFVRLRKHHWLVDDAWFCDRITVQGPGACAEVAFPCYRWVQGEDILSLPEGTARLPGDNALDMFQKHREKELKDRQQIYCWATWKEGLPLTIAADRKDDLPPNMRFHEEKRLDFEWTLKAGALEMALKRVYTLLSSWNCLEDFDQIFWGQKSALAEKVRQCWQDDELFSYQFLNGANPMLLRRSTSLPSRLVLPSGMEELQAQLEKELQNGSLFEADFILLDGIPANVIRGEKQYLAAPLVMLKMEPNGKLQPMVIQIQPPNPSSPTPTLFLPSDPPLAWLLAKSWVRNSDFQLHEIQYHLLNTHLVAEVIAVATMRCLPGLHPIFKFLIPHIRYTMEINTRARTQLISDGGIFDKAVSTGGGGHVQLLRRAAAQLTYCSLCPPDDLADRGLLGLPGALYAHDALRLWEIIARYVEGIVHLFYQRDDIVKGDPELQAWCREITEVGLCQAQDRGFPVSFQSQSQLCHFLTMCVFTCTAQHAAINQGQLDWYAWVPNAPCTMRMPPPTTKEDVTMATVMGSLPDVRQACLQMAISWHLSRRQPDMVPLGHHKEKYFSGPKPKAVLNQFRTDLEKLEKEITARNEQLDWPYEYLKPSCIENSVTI
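Purified human 12hLO (150 nM final) in 25 mM Hepes, 0.01% Triton X-100, pH 7.0 was preincubated 15 min at room temperature with compound. Then 40 uM arachidonic acid was added, 30 min. Hydroperoxide was read by Fe-XO absorbance ratio 573/405 nm.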
GLP1R inv ag – GLP-1 receptor (human) inverse agonism; HEK293 GLP-1R CRE-luciferase, luminescence, 24 h; GLP-1R form is constitutively active; AID 624417; Potency, µM (doses to about 38.3 µM), for the others: at the highest dose activity change, negative = inhibition, most hits filed as inhibitors; hit rate 1.6% among 410,000; further: on the % scale 0 is the no-effect control and ±100 the full control effect; nearly all actives have a fitted effect of over 55% in size
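HEK293 cells stably co-expressing a cAMP-responsive luciferase reporter and constitutively active GLP-1R were seeded, incubated 12 h, then exposed to compounds for 24 h at 37 C. Luminescence was read 12 min after detection reagent; inverse agonists lower signal.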
GLS inh – inhibitors of human glutaminase (GLS); GLS enzymatic activity, qHTS titration; Potency, µM (titrated, usually from 45.5 µM), without a hit: at the highest dose activity change, negative = inhibition, hits mostly inhibitors; AID 624170; O94925; hit rate 0.21% among 410,000; further: on the % scale 0 is the no-effect control and ±100 the full control effect
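Assay buffer: 45 mM KH2PO4 pH 8.2, 0.02% Tween-20. hKGA acts on L-glutamine (1 mM solution added); product glutamate is reported by an oxidase/peroxidase Amplex Red coupling, with fluorescence taken at baseline and 30 min.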
Active calls of the source: *; i = inactive; ? = inconclusive; . = no result shown; ! = not confirmed by another sample; [ ] = remark or other dose. The call rests on the fitted dose curve; in most records, active means well fitted curve in the direction sought with a large enough effect; inconclusive means small, poorly fitted or top-dose-only effect, or another doubt; inactive means no such curve, though single readings can be large; an effect the other way counts as inactive or inconclusive. Potency means the concentration at half of the fitted maximal effect.

SMILES | GRP78 ERSR act | GLP-1R agonist | PTHR1 agonist | ALOX12 inh | GLP1R inv ag | GLS inh
Cn1nc(C(=O)N2CCOCC2)cc1C(=O)Nc1cc(Cl)cc(Cl)c1 | . | . | . | 8.8% | . | .
Cc1cccc(NC(=O)c2cc(-c3ccc(C)s3)nc3ccccc23)n1 | 4.4% | -13.5% | -42.5% | ? | 10µM* | 1.3%
Cc1cccc(C)c1NC(=O)CN(C)C(=O)c1ccccc1Cc1ccccc1 | -4.8% | 5.1% | i | -16.1% | ? | -7.1%
O=[N+]([O-])c1c(Nc2cccc(Cl)c2Cl)cc(Cl)c2nonc12 | . | . | . | 15.8µM* | . | .
CN(CC(=O)Nc1cccc(Cl)c1)S(=O)(=O)/C=C/c1ccccc1 | 0.7% | 15.0% | i | -22.8% | 10µM* | -2.3%
Cc1cccc(N2CCN(C(=O)c3ccc(CS(=O)Cc4ccc(Cl)cc4)o3)CC2)c1C (stereo unspecified) | -5.0% | 12.6% | -19.7% | ? | 10µM* | 11.3%
Clc1ccc(N/N=C/c2ccncc2)cc1Cl | 9.1% | 7.7% | i | ? | ? | 11.6%
Cc1cccc(NC(=S)NNc2cccc(Cl)c2)c1 | 4.7% | 8.5% | -1.3% | ? | 10µM* | 5.4%
CCC(=O)N1CCN(c2nc3c(s2)CC(C(=O)Nc2ccc(CC)cc2)CC3)CC1 (stereo unspecified) | . | . | . | 16.6% | . | .
CN1CCN(c2cc(C(=O)O)c3cc(NC(=O)c4ccc(Cl)cc4)ccc3n2)CC1 | . | . | . | -81.5% | . | .
CSc1ccc(CNc2ncc(-c3cccc([N+](=O)[O-])c3)n2C)cc1 | 0.5% | -6.1% | -16.8% | 0.708µM* | ? | -2.4%
Cc1ccc(CNC(=O)[C@]2(C)CCC[C@@]3(C)C4CC[C@@]5(C)C[C@]4(CCC32)CC5=O)cc1 (stereo partly specified) | -3.0% | 7.0% | -22.9% | 7.4% | ? | 5.5%
Cc1cc(C)c(CNC(=O)c2cc(-c3cnn(C)c3C)cc3c2OCCN3C)c(=O)[nH]1 | . | . | . | 8.2%[176 µM] | . | .
O=c1c2ccccc2n2c(=S)[nH]nc2n1-c1ccccc1 | -3.2% | 0.9% | i | ? | -2.4% | ?
CCOC(=O)[C@]12CCC=C1N(Cc1ccc(Cl)cc1Cl)C(=O)[C@H](CC(=O)NCc1cccc(C(F)(F)F)c1)C2 | . | -0.7% | -22.8% | 0.6% | 11.2µM* | -9.3%
CC(C)c1ccc(NC(=S)NC2CCSc3ccccc32)cc1 (stereo unspecified) | . | . | . | 35.5µM* | . | .
COc1ccc(/C=C2/CSC/C(=C/c3ccc(OC)c(OC)c3)C2=O)cc1OC | -11.6% | 8.9% | -31.9% | -22.8% | 5.01µM* | 1.5%
CCCNC(=O)C(C)NC(=O)C1CCN(c2nc3ccccc3o2)CC1 (stereo unspecified) | . | . | . | 55.4% | . | .
Cc1ccc(-c2ccc(/C=C3/NC(=O)NC3=O)o2)cc1[N+](=O)[O-] | 3.5% | 17.6% | i | -28.3% | 5.4% | 4.9%
Cc1ccc2nc(/C(C#N)=C\c3ccc(N4CCOCC4)o3)[nH]c2c1 | 7.5% | 14.3% | -3.1% | ? | 15.5% | 16.3%
C=CCc1cc(Cl)ccc1OCCNCCN1CCOCC1 | -2.7% | -1.8% | i | -21.0% | 10µM* | -8.2%
Cc1cc(C(=O)Cn2c(=O)c3c(ncn3CCC(C)C)n(Cc3ccccc3)c2=O)c(C)n1C | . | . | . | -12.2% | . | .
Cc1cc2c(c(=O)n(-c3ccccc3)c(=O)n2CC(=O)Nc2ccccc2F)n1C | . | . | . | 44.7µM* | . | .
COc1cc(OC)cc(C(=O)Nc2nc(CC(=O)NCc3ccccc3OC)cs2)c1 | -2.0% | -14.0% | -10.3% | ? | 10µM* | -1.1%
COc1ccc(C2c3ccc4ccccc4c3Oc3ncn(CCN(C)C)c(=N)c32)cc1 (stereo unspecified) | 1.5% | 26.8% | -8.9% | 0.0% | 3.98µM* | 8.8%
SMILES | GRP78 ERSR act | GLP-1R agonist | PTHR1 agonist | ALOX12 inh | GLP1R inv ag | GLS inh
O=C(NCCc1ccccc1)Nc1cccc(CN2CCOC2=O)c1 | . | . | . | 19.3% | . | .
Cn1c(=O)c2c(ncn2CC(=O)c2ccc(O)cc2)n(C)c1=O | . | . | . | -21.7% | . | .
C[C@@H]1CN([C@H](C)CO)C(=O)c2c(c3ccccc3n2C)-c2ccccc2CO[C@@H]1CN(C)C(=O)Nc1ccc2c(c1)OCO2 | 1.3% | -7.2% | -27.7% | 0.0% | ? | 11.6%
COC(=O)c1ccc(C)c(NS(=O)(=O)c2ccc3ccccc3c2)c1 | . | . | . | 10.5% | . | .
CC1CCC2(CC1)NC(=S)N(c1ccccc1)N2 (stereo unspecified) | 6.5% | -1.5% | i | ? | ? | ?
O=C(NNC(=S)NC(=O)c1ccc(Br)cc1)c1ccc([N+](=O)[O-])cc1 | 4.4% | -3.4% | -42.1% | 44.7µM* | 16.2% | 20.2%
COc1ccc(C)cc1-n1c(SCC(=O)Nc2ccc(C(N)=O)cc2)nc2ccccc2c1=O | . | . | . | -7.0% | . | .
O=C(NC1CCCCC1)C(c1ccc(C(F)(F)F)cc1)n1c(=O)c(-c2ccco2)nc2ccccc21 (stereo unspecified) | . | . | -10.8% | ? | ? | .
CCOCCOC(=O)c1nc2ccccc2nc1Nc1ccc(Cl)cc1 | . | . | . | 10µM* | . | .
CC(OC(=O)C1CCC1)C(=O)c1c[nH]c2ccccc12 (stereo unspecified) | . | . | . | 29.3% | . | .
CNc1nccc(N2CCC(CC(=O)N3CCN(c4cccc(OC)c4)CC3)CC2)n1 | . | . | . | 55.6% | . | .
Cc1c(NC(=O)c2cc(-c3ccc(Cl)c(Cl)c3)on2)c(=O)n(-c2ccccc2)n1C | -4.8% | 0.8% | -15.7% | ? | -0.8% | 15.8µM*!
CCCn1c(SCC(=O)Nc2ccccc2-c2ccccc2)nnc1-c1ccoc1C | -3.6% | 0.8% | -35.2% | 0.0% | 11.2µM* | 5.5%
COc1ccc(C2/C=C\CN(C(=O)C3CCCC3)[C@H](Cc3ccccc3)C(=O)N2Cc2ccc(F)cc2)cc1 (stereo partly specified) | -3.4% | -3.4% | -22.7% | -17.2% | 4.47µM* | 4.1%
CC(NC(=S)NCCc1ccccc1)c1ccc(C(C)(C)C)cc1 (stereo unspecified) | . | . | . | 39.8µM* | . | .
O=C(NCc1ccccc1)C(c1ccc(C(F)(F)F)cc1)n1c(=O)c(-c2cc3ccccc3[nH]2)nc2ccccc21 (stereo unspecified) | . | . | i | ? | 4.47µM* | .
CN1CCN(C(c2ccc(C(F)(F)F)cc2)c2ccc3cccnc3c2O)CC1 (stereo unspecified) | -4.5% | -5.2% | i | 17.8µM* | ? | -1.6%
Cc1ccc(C)c(C(=O)CCC(=O)NCc2ccc(Cl)cc2)c1 | -4.3% | 2.6% | -3.4% | -6.9% | 10µM* | 1.9%
COc1cc(/C=N/n2cc(-c3ccccc3)[nH]c2=S)cc(OC)c1O | -1.2% | 5.9% | -47.1% | 12.6µM* | 9.1% | -15.2%
Clc1ccc(CN2CCC(c3nc4ccc(Cl)cc4[nH]3)CC2)cc1 | 0.4% | -39.2% | -66.5% | ? | 7.94µM* | 4.0%
COc1ccc2c(C)c(CC(=O)N3CCC(O)(c4ccc(Cl)cc4)CC3)c(=O)oc2c1 | . | . | . | -7.2% | . | .
CC(C)(C)NC(=O)C(c1cccc2ccccc12)n1c(=O)c(-c2ccccc2)nc2ccccc21 (stereo unspecified) | . | . | 9.0% | -5.0% | -4.0% | .
